# Source: ChEMBL document CHEMBL4513216, “Probing the Open Global Health Chemical Diversity Library for Multistage-Active Starting Points for Next-Generation Antimalarials” (ACS Infect Dis, 2020)
# The whole screen tested about 69,000 compounds, of which about 8,600 (12%) showed an effect of 50% or more. This is one part of a sample in which strong results are shown more often than they occur.
# Tested on: Plasmodium berghei
# Experiment: Screen against P. berghei liver stage (PbLuc), transformed with Luciferase, at 10uM
# Assay type: functional, HepG2
# Settings: tested at 10 uM
row,Compound,INHIBITION [%]
1,O=C1COC2(CCN(C(=O)c3ccco3)CC2)CN1Cc1ccccn1,28.2
2,Cc1cnccc1CN(C)C(=O)c1ccc(Cn2cnnn2)cc1,54.9
3,O=C(c1cscn1)N1CC[C@H]2C[C@H](c3nnc(C4CC4)o3)O[C@@H]2C1,30.3
4,O=C1N(c2ccsc2)CCC12CCCN(CC1CC1)C2 (stereo not drawn),57.9
5,CN(C1CCN(c2ccccn2)CC1)S(=O)(=O)N1CCOCC1,55.4
6,O=C(CN1CCCC(c2noc(C3CC3)n2)C1)N1CCCC1 (stereo not drawn),15.6
7,Cc1ccc(S(=O)(=O)NCC2COCc3c(C)nnn3C2)cc1F (stereo not drawn),24.5
8,CC(C)c1ccc(CN2CCN(C(=O)c3cc(C4CC4)[nH]n3)CC2)cc1,60.2
9,Cc1cc(C(=O)Nc2cnn(CC(=O)NC3CCCC3)c2)c(C)s1,12.4
10,CC(C)C[C@@H](CO)n1cc(-c2cnc(-c3ccco3)nc2)nn1,-6.83
11,Cc1noc(CCCC(=O)N(CCC(=O)O)Cc2ccc(F)c(F)c2)n1,-13
12,CC(C)NC(=O)c1ccc2nnc(C3CN(C)CCN3C)n2c1 (stereo not drawn),-37.9
13,CCNC(=O)[C@@H]1C[C@@H](N)CN1C(=O)CCc1ccc(C)c(C)c1,15.3
14,CCCc1cncnc1N1CCC2(CCC(=O)N(CCCO)C2)CC1,-43.8
15,COC(=O)c1cccc(NS(=O)(=O)c2cnc(NC(C)=O)s2)c1,22.9
16,CNS(=O)(=O)c1ccc(C(=O)N2CCCC2c2ccncc2)o1 (stereo not drawn),36.1
17,N#Cc1cccc(N2CCOC3(CNCCOC3)C2)n1 (stereo not drawn),32.7
18,CS(=O)(=O)N1CC2(CCN(CC3CCCCC3)CC2)Cc2ccccc21,46.6
19,O=C(NCc1nncn1-c1ccccc1)C1CC1,-21.8
20,CC(NC(=O)N(C)Cc1ccncc1)c1nncn1C (stereo not drawn),13.7
21,O=C1NC2(CCN(C/C=C/c3ccccc3)CC2)CC1c1ccccc1 (stereo not drawn),63.8
22,CC(NC(=O)NCc1cc[nH]n1)c1ccc2c(c1)CCC(=O)N2 (stereo not drawn),51.2
23,COCCN(C)C[C@@H]1CN(C(=O)C(C)(C)c2ccccc2)C[C@@H]1CO,60.6
24,CCN1CCN(c2ccc(C(=O)NCCn3ccnc3)cc2F)CC1,38.8
25,O[C@@H]1CC(CNCC2CC2)(COc2cccnc2)C[C@@H]1O (stereo partly drawn),51
26,c1ccc(CN2CCc3ncnc(-c4ccsc4)c3CC2)nc1,19.9
27,CCOCCCC(=O)N1CCCC1c1nc(-c2ccccc2F)c[nH]1 (stereo not drawn),29.5

row,Compound,INHIBITION [%]
1,Cc1cnn(CC2CCN(CC(O)c3ccccc3)CC2)c1 (stereo not drawn),33
2,Cc1nnc(CN2CCN(CCOc3ccccc3C#N)CC2)n1C,21.2
3,Cc1cc(C)n(CC2CN(Cc3noc(C4CC4)n3)CCO2)n1 (stereo not drawn),-37.7
4,CCc1nnc(CN(C)c2cc(C)nc3c(C)c(C)nn23)o1,36.7
5,c1ccc(CN2CCC(NCCc3ccc4c(c3)CCO4)CC2)nc1,25.7
6,COCCN1CCC2(COCc3cnc(-c4ccccc4)nc32)C1 (stereo not drawn),6.79
7,Cc1cnn(CC2CN(Cc3nc4cccnc4[nH]3)CCO2)c1 (stereo not drawn),45.1
8,COCC(=O)N1CCC(Nc2ccnc3ccc(Cl)cc23)CC1,-56.3
9,CCn1ccc(NS(=O)(=O)c2cccc(CSC)c2)n1,-3.83
10,CC(C)CN1CCC2(CC1)CC(NS(C)(=O)=O)c1ccccc1O2 (stereo not drawn),6.55
11,CSc1ccccc1CN1C[C@H]2C(=O)N(CC3CC3)C[C@@]2(C(=O)O)C1,-26.9
12,CN(Cc1ccccc1)CC(O)Cn1cnc2c(Cl)cc(Cl)cc2c1=O (stereo not drawn),27.433
13,CN1CC(=O)N(c2ccsc2)CC12CCN(C(=O)c1cccn1C)C2 (stereo not drawn),19.4
14,Cc1noc(O)c1Cc1ccc2ccccc2c1,-26.2
15,CCOC(=O)c1sc2ccsc2c1CN,0.938
16,CS(=O)(=O)c1ccc(CN2CCCCC2c2ccc(F)cc2)cc1 (stereo not drawn),32.8
17,COc1ccccc1C(=O)N1CCN(C(=O)CCn2ccnc2)CC1,-27.4
18,CNc1nc(C(=O)N2CCCC(COc3ccc(F)cc3)C2)cs1 (stereo not drawn),44.9
19,CCn1cnnc1CNC(=O)N(C)Cc1ccc2c(c1)OCO2,59.4
20,Cc1cc(NC(=O)CN2CCc3c(nc(C(C)C)n3C)C2)n(C)n1,36
21,Fc1ccccc1CC1CCN(Cc2cscn2)CC1,82.4
22,c1ccc(-n2ncc(CNCC3CCCN3c3cccnn3)n2)cc1 (stereo not drawn),57.2
23,CC(=O)N1CCCCC[C@@H]2[C@@H]1[C@H](c1cccc(F)c1)CN2C(=O)C1CC1,35.85
24,Cc1nc2cc(OCc3nc(C(=O)NC(C)(CO)CO)co3)ccc2s1,74.5
25,COCC1COCCC12CCN(S(=O)(=O)c1ccccc1)CC2 (stereo not drawn),-27.1
26,COc1c(CNC2CCCOc3ccc(F)cc32)c(C)nn1C (stereo not drawn),-63.5
